Results on 154 variants are retold here after a collection of fitness landscapes (doi:10.1126/science.1257360).

Whole data set: some 140,000 sequences, median “enrichment ratio after two sorts for PhoP signalling” near 0, cut for the highest 2% near 11. Many of the other results were omitted from the sample, so the highest values are more common in it than they were. Where only a bound is given, the exact number is not on record here.

First the molecules themselves.
B1: PhoQ; a variant is named by its letters at X, in order, P23837 (parent)
chain: MKKLLRLFFPLSLRVRFLLATAAVVLVLSLAYGMVALIGYSVSFDKTTFRLLRGESNLFYTLAKWENNKLHVELPENIDKQSPTMTLIYDENGQLLWAQRDVPWLMKMIQPDWLKSNGFHEIEADVNDTSLLLSGDHSIQQQLQEVREDDDDAEMTHSVAVNVYPATSRMPKLTIVVVDTIPVELKSSYMVWSWFIYVLSANLLLVIPLLWVAAWWSLRPIEALAKEVRELEEHNRELLNPATTRELTSLVRNLNRLLKSERERYDKYRTTLTDLTHSLKTPLXXLQXXLRSLRSEKMSVSDAEPVMLEQISRISQQIGYYLHRASMRGGTLLSRELHPVAPLLDNLTSALNKVYQRKGVNISLDISPEISFVGEQNDFVEVMGNVLDNACKYCLEFVEISARQTDEHLYIVVEDDGPGIPLSKREVIFDRGQRVDTLRPGQGVGLAVAREITEQYEGKIVAGESMLGGARMEVIFGRQHSAPKDE

The variants in the assay derive from B1. Briefly: enrichment ratio after two sorts for PhoP signalling (ratio (wild type AVST 3.29)); higher = more functional. The note with it: with PhoP (E. coli).
Regarding KYGK, the enrichment ratio is no more than 0.25.
Under RDWY stands no more than 0.25; under FLEP, no more than 0.25; under HSIW, no more than 0.25.
Under NECC stands no more than 0.25.
In the case of QECC it was no more than 0.25; in that of MECC, 14.4.
APCG: the enrichment ratio is no more than 0.25.
Regarding HWFW, the enrichment ratio is no more than 0.25.
In the case of QDYL it was no more than 0.25; in that of TKQC, 12.8; in that of NQQC, no more than 0.25.
As for VLQC, the enrichment ratio was no more than 0.25.
Regarding TSQC, the enrichment ratio turned out to be 14.5.
Under VVQC stands 12.7.
For the variant NSQC, the enrichment ratio is no more than 0.25.
In the case of KSQC it was no more than 0.25.
Under THQC stands 13.1.
Under VYQC stands no more than 0.25.
In the case of KAQC, the enrichment ratio is no more than 0.25.
As to NHQC, the enrichment ratio was no more than 0.25.
Take SHQC: the enrichment ratio was no more than 0.25.
In the case of FREL it was no more than 0.25; in that of PHMW, no more than 0.25; in that of YKAD, no more than 0.25.
Regarding LFMF, the enrichment ratio was no more than 0.25.
For the variant WKII, the enrichment ratio was no more than 0.25.
Regarding WHFY, the enrichment ratio was no more than 0.25.
In the case of WCRI it was no more than 0.25; in that of QMHI, no more than 0.25.
Under QMMI stands no more than 0.25; under QMTH, no more than 0.25; under QRNG, no more than 0.25.
As to QMDS, the enrichment ratio was no more than 0.25.
Under QMWW stands no more than 0.25.
Under QEGE stands no more than 0.25; under QMNG, 38.7.
In the case of QMDH it was 15.
In the case of QMGE, the enrichment ratio amounted to 96.1.
Under QMHF stands 13.5; under QMGF, 6.84.
In the case of DWSK it was no more than 0.25.
In the case of GLGH it was no more than 0.25.
On to IMDI, for which the enrichment ratio was no more than 0.25.
In the case of QSMQ it was no more than 0.25; in that of VMGY, no more than 0.25.
In the case of NRNH it was no more than 0.25; in that of TNKN, no more than 0.25; in that of QMNF, 36.
As to QMHQ, the enrichment ratio was determined as 13.4.
In the case of QMHP it was no more than 0.25.
Under QMHM stands 28.3.
Under QRNF stands no more than 0.25; under QMNL, 3.36.
For the variant QMWM, the enrichment ratio is no more than 0.25.
Take QMPM: the enrichment ratio was no more than 0.25.
Under QMNI stands 9.75.
With QMWQ, the enrichment ratio is no more than 0.25.
Under QMNN stands 12.1.
In the case of QENN it was 3.33; in that of DYPW, no more than 0.25.
In the case of LWVM it was no more than 0.25; in that of GLWV, no more than 0.25.
Consider MEAP, for which the enrichment ratio is no more than 0.25.
Under GFED stands no more than 0.25; under ATGH, 5.03; under EKMA, no more than 0.25.
Turning to QMVG, the enrichment ratio was no more than 0.25.
In the case of QMHG it was 13; in that of QMTR, no more than 0.25.
Under SENL stands no more than 0.25; under SEYM, 19.4; under SEEN, no more than 0.25.
In the case of SLYM it was no more than 0.25.
For SEQN, the enrichment ratio turned out to be 21.6.
For SEGM, the enrichment ratio stood at 6.17.
In the case of ISAH it was no more than 0.25.
In the case of GGLK it was no more than 0.25; in that of HLNC, no more than 0.25.
With DDAI, the enrichment ratio was no more than 0.25.
In the case of QAIL it was no more than 0.25; in that of FARL, no more than 0.25; in that of FAAN, no more than 0.25.
In the case of FALL it was 16.3; in that of MMLL, 1.58; in that of MALL, 16.2.
Consider FFLL, for which the enrichment ratio is no more than 0.25.
Under ADHN stands no more than 0.25.
Regarding ALCG, the enrichment ratio worked out at 4.5.
In the case of WHCL it was no more than 0.25.
For SADG, the enrichment ratio is no more than 0.25.
Under LGIQ stands no more than 0.25; under INIV, no more than 0.25.
For AIMC, the enrichment ratio is no more than 0.25.
Under ANMS stands 11.6; under INMV, 24.2; under AWVV, no more than 0.25.
Under INCV stands no more than 0.25; under ANMC, 22.9; under ADMC, 2.74.
In the case of ANMG it was no more than 0.25.
For ADVV, the enrichment ratio worked out at 8.21.
Under AEVV stands 14.7; under ANQF, 1.01; under HRGK, no more than 0.25.
Under GKTM stands 1.84.
In the case of IPYY, the enrichment ratio was no more than 0.25.
In the case of KKIV it was no more than 0.25; in that of GAYK, no more than 0.25.
Under LLMQ stands no more than 0.25; under HFHH, no more than 0.25; under ATFM, no more than 0.25.
Under TRVV stands 14.5; under ANMR, 5.84; under QRVV, no more than 0.25.
AIVV: the enrichment ratio is 10.
In the case of ANVA it was 3.53; in that of AHVV, no more than 0.25.
Under ANMI stands 26.5.
In the case of ANLS it was 12; in that of HRVV, no more than 0.25; in that of ANLA, 5.31.
ANLW: the enrichment ratio was 9.25.
Under ANVV stands 11.6; under QRFS, no more than 0.25.
On to DWEC, for which the enrichment ratio is no more than 0.25.
On to RQRD, for which the enrichment ratio was no more than 0.25.
For the variant NCDF, the enrichment ratio was no more than 0.25.
Under HLKR stands no more than 0.25; under RGHG, no more than 0.25.
Under TPEY stands no more than 0.25; under SLIG, no more than 0.25; under YMIK, no more than 0.25.
In the case of RLMY it was no more than 0.25; in that of KLYR, no more than 0.25.
As to AKMS, the enrichment ratio was 3.84.
For the variant AIMS, the enrichment ratio amounted to 14.3.
In the case of ATMS it was 6.27.
In the case of ANMD it was no more than 0.25; in that of LNMC, 7.24.
Under TNMC stands 35.5; under MNMC, 3.1; under AKVT, 12.6.
As to ANMW, the enrichment ratio was no more than 0.25.
In the case of ALVT it was 1.4; in that of ANMV, 19.1; in that of AAVT, 2.41.
Under FEGD stands no more than 0.25; under YPGN, no more than 0.25.
Under WAKM stands no more than 0.25; under PMHP, no more than 0.25; under ALWL, no more than 0.25.
Turning to HRYP, the enrichment ratio was no more than 0.25.
In the case of YHPC it was no more than 0.25.
